Consider 11 molecules from PubChem BioAssay (Tox21).

Assay [1] in a line: Caspase-3/7 induction in HepG2 cells by small molecules, qHTS assay (AID 1346978). Further: nearly all actives have a fitted effect of over 15% in size. Summed up: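 Wild-type HepG2 cells, 2,000/well, settled 5 hr at 37 C and 5% CO2, then compound-treated for 17 hr; caspase-3/7 activity read by luminescent Caspase-Glo 3/7 after 30 min at room temperature.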
In general terms: In qHTS, concentration-response curves come from the screen itself.

Assay [2] is described as follows: Caspase-3/7 induction in CHO-K1 cells by small molecules, qHTS cell viability counter screen (AID 1346979). Further: nearly all actives have a fitted effect of over 35% in size. Summed up:
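Multiplexed with Caspase-Glo 3/7 in CHO-K1 cells, this counter screen added CellTiter-Fluor after 16hr of compound exposure and recorded fluorescence 1hr later.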

Assay [3] can be described thus: Caspase-3/7 induction in HepG2 cells by small molecules, qHTS cell viability counter screen (AID 1346981). Further: series mostly up to about 92 µM; nearly all actives have a fitted effect of over 30% in size. The gist of the method: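 Wild-type HepG2 cells (2,000/well) were allowed to settle for 5 hr at 37 C, 5% CO2, then dosed with compounds in DMSO by pin transfer. After 16 hr at 37 C, CellTiter-Fluor was added and fluorescence read 1 hr later.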
Assay [4] concerns the target Nuclear receptor subfamily 1 group I member 2 (Homo sapiens) (UniProt O75469). Kind of assay: Human pregnane X receptor (PXR) small molecule agonists, qHTS assay (AID 1346982). Further: nearly all actives have a fitted effect of over 35% in size. Further: potency means the concentration at half of the fitted maximal effect. Summed up:
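PXR-Luc HepG2 cells (CYP3A4 promoter-driven luciferase) were seeded in medium with 5% charcoal-stripped FBS, left 5 hr at 37 C, then exposed to compounds in DMSO for 24 hr. Luminescence was read after ONE-Glo addition.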

Assay [5] has the same target. Kind of assay: CYP3A4 induction through human pregnane X receptor (PXR) by small molecules, qHTS assay (AID 1346984). Further: nearly all actives have a fitted effect of over 40% in size. Summed up: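 DPX-2 cells (HepG2 co-transfected with PXR and CYP3A4 promoter-luciferase) treated with compounds 24 h at 37C; luciferin-IPA CYP3A4 substrate 3uM final added for 3 h, then One-Glo; luminescence read. qHTS format.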
The target is the same in assay [6]. Nature of the assay: Human pregnane X receptor (PXR) activation by small molecules, qHTS assay (AID 1346985). Further: nearly all actives have a fitted effect of over 40% in size. Summed up:
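DPX-2 cells (HepG2 co-transfected with a PXR response element and a CYP3A4-promoter luciferase construct) were seeded at 2,000 per well, rested 5 hr at 37C, then exposed to DMSO-dissolved compounds for 24 hr. Activation was read as luciferase luminescence.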

The target of assay [7] is Cytochrome P450 2C19 (Homo sapiens) (UniProt P33261). Nature of the assay: Cytochrome P450 Family 2 Subfamily C Member 19 (CYP2C19) small molecule antagonists: luciferase reporter qHTS assay (AID 1671197). Further: nearly all actives have a fitted effect of over 65% in size. Further: potency means the concentration at half of the fitted maximal effect. On activity change, negative = inhibition: series mostly up to about 120 µM. The gist of the method:
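Relative luminescence units recorded 20 min after the detection reagent stopped a 1 h, 37C CYP2C19 reaction on proluciferin substrate, which was started by NADPH regeneration following 10 min room-temperature compound preincubation; ketoconazole positive control.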

Assay [8] addresses Cytochrome P450 2C9 (Homo sapiens) (UniProt P11712). Nature of the assay: Cytochrome P450 Family 2 Subfamily C Member 9 (CYP2C9) small molecule antagonists: luciferase reporter qHTS assay (AID 1671198). Further: nearly all actives have a fitted effect of over 50% in size. Further: potency means the concentration at half of the fitted maximal effect. On activity change, negative = inhibition: series mostly up to about 120 µM. The gist of the method:
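P450-Glo proluciferin substrate with CYP2C9 enzyme; 10 min RT preincubation, then NADPH regeneration 1 h at 37C; luciferin detection reagent 20 min RT, luminescence in relative luminescence units.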
A general note: In a reporter assay the amount or activity of a reporter protein is the signal.

The target in assay [9] is Cytochrome P450 1A2 (Homo sapiens) (UniProt P05177). Nature of the assay: Cytochrome P450 Family 1 Subfamily A Member 2 (CYP1A2) small molecule antagonists: luciferase reporter qHTS assay (AID 1671199). Further: series mostly up to about 120 µM; nearly all actives have a fitted effect of over 50% in size. The gist of the method: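 Human CYP1A2 activity measured with a P450-Glo proluciferin substrate; compounds in DMSO preincubated 10 min at room temperature with enzyme-substrate mix, then NADPH regeneration system added for 1 h. Luciferin detection reagent, 20 min, luminescence read.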
Cytochrome P450 1A2 (Homo sapiens), sequence (P05177 whole entry, looked up): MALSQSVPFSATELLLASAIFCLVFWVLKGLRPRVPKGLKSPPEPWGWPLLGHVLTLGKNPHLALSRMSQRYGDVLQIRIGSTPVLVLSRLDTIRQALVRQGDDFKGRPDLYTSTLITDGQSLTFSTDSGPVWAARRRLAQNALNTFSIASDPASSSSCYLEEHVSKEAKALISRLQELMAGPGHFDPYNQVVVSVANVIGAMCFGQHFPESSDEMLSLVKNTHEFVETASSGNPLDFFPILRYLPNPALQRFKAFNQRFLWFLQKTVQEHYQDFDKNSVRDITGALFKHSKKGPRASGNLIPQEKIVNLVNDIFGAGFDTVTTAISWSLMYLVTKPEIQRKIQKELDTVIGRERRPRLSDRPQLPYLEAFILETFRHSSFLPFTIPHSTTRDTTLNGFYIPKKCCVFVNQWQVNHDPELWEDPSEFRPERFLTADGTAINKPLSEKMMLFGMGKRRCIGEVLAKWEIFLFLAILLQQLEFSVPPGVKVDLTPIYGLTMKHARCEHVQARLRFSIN

In assay [10] the target is Voltage-gated inwardly rectifying potassium channel KCNH2 (Homo sapiens) (UniProt Q12809). Kind of assay: Human Ether-a-go-go-Related Gene (hERG) channel small molecule antagonists: fluorescence cell-based qHTS assay (AID 1671200). Further: nearly all actives have a fitted effect of over 50% in size. Further: potency means the concentration at half of the fitted maximal effect.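 On activity change, negative = inhibition: hERG-expressing U2OS cells given a thallium stimulus after FluxOR II dye loading; series mostly up to about 77 µM.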 The gist of the method: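 Cell line hERG-U2OS; dye FluxOR II, 1 h RT dark; Tl+ stimulus; ex 480/em 540 nm, read each second for 2 min.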
Voltage-gated inwardly rectifying potassium channel KCNH2 (Homo sapiens), sequence (Q12809 whole entry, looked up): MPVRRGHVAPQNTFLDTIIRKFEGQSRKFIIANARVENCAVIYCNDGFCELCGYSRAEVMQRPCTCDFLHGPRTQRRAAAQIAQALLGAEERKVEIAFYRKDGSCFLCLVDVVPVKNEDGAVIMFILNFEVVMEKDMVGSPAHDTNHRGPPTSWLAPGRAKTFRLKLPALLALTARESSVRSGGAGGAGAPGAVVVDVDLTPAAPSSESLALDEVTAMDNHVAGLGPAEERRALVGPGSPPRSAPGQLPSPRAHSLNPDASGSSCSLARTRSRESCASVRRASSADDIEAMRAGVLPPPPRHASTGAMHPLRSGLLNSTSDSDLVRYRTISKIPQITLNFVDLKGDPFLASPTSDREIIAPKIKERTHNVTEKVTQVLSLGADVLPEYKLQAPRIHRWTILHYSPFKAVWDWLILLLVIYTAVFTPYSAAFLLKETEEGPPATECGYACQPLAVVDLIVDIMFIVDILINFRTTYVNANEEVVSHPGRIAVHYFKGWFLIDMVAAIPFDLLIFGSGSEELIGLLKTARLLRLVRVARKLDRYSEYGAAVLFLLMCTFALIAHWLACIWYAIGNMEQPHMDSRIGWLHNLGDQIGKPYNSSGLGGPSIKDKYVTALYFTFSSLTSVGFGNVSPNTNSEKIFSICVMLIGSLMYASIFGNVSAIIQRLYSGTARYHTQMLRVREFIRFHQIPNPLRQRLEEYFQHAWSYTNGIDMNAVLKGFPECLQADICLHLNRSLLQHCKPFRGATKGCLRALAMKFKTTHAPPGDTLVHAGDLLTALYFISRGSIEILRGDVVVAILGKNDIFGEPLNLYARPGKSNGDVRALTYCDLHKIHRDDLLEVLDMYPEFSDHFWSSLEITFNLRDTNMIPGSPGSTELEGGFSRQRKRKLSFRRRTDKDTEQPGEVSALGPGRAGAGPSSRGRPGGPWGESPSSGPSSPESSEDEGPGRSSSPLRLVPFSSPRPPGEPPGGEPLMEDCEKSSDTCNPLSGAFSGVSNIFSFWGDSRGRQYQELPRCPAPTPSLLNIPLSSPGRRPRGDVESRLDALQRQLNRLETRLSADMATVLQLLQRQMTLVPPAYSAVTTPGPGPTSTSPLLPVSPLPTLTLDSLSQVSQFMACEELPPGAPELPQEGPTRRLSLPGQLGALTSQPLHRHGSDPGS
The target of assay [11] is Cytochrome P450 3A4 (Homo sapiens) (UniProt P08684). Kind of assay: Cytochrome P450 Family 3 Subfamily A Member 4 (CYP3A4) small molecule antagonists: luciferase reporter qHTS assay (AID 1671201). Further: series mostly up to about 120 µM; nearly all actives have a fitted effect of over 50% in size. The gist of the method: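 Room-temperature assay throughout: 10 min compound–enzyme/substrate preincubation, 1 h reaction after NADPH regeneration solution, 20 min detection. Luciferin formed from proluciferin substrate is quantified by luminescence.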
Cytochrome P450 3A4 (Homo sapiens), sequence (P08684 whole entry, looked up): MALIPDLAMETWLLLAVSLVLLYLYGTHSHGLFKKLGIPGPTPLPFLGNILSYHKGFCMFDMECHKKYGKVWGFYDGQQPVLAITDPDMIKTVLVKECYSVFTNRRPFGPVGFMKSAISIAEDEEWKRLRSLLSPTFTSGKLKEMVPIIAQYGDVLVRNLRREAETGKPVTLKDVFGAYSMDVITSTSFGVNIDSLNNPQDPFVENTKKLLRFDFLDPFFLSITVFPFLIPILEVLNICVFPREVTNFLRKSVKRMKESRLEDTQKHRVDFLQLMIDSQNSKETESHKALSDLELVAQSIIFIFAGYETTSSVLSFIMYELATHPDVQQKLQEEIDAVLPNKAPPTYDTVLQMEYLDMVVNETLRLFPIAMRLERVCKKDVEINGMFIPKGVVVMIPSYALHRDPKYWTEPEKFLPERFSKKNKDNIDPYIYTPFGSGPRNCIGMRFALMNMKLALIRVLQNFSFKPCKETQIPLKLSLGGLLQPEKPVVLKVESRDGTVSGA

Assay [12] has as its target Nuclear receptor subfamily 1 group I member 2 (Rattus norvegicus) (UniProt Q9R1A7). Kind of assay: Rat pregnane X receptor (rPXR) activation by small molecules, qHTS assay (AID 1346983). Further: nearly all actives have a fitted effect of over 20% in size. The conditions noted are these: rPXR luciferase reporter cells, One-Glo luminescence, 24 h; max activation: hits give high values. The gist of the method: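 Cell-based rPXR activation assay: rPXR cells, 2,000 per well, rested 5hr at 37 C, then exposed to compounds in DMSO for 24 hr at 37 C. Luciferase activity read by One-Glo luminescence after 30 min at room temperature.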

Assay [13] concerns the target Cytochrome P450 2D6 (Homo sapiens) (UniProt P10635). Nature of the assay: Cytochrome P450 Family 2 Subfamily D Member 6 (CYP2D6) small molecule antagonists: luciferase reporter qHTS assay (AID 1671196). The gist of the method:
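CYP2D6 enzyme–substrate mix was held with compound for 10 min at room temperature, then NADPH regeneration solution was added and the reaction ran 1 h at room temperature. Luciferin product was detected by luminescence after 20 min with detection reagent.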

Assay [14] can be described thus: Caspase-3/7 induction in CHO-K1 cells by small molecules, qHTS assay (AID 1346980). Further: nearly all actives have a fitted effect of over 15% in size. Summed up:
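Wild-type CHO-K1 cells exposed to compounds for 17hr at 37 C, 5% CO2. Caspase-3/7 activity then measured by Caspase-Glo 3/7 luminescence after 30min at room temperature.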

Values without a mark were called inactive. Records with an inconclusive call do not appear. Active and inactive are the calls of the source. The call rests on the fitted dose curve; in most records, active means well fitted curve in the direction sought with a large enough effect in the repeat runs; inconclusive means weak or mixed curves; inactive means no such curve, though single readings can be large; an effect the other way counts as inactive or inconclusive.
On the % scale 0 is the no-effect control and ±100 the full control effect.

Cytochrome P450 2D6 (Homo sapiens), sequence (P10635 whole entry, looked up): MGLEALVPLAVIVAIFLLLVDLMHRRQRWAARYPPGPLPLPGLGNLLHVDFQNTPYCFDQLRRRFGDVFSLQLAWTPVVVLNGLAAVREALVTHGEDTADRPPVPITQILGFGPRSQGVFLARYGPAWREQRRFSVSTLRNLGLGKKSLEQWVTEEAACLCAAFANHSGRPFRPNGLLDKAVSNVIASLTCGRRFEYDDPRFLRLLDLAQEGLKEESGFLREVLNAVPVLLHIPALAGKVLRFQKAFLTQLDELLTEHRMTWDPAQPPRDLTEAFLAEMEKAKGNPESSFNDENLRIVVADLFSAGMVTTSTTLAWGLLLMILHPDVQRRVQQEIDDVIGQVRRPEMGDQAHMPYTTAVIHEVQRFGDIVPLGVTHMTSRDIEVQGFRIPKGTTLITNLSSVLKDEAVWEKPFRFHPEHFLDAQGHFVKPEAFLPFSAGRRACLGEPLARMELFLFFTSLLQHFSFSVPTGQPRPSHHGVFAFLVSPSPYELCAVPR
Nuclear receptor subfamily 1 group I member 2 (Homo sapiens), sequence (O75469 whole entry, looked up): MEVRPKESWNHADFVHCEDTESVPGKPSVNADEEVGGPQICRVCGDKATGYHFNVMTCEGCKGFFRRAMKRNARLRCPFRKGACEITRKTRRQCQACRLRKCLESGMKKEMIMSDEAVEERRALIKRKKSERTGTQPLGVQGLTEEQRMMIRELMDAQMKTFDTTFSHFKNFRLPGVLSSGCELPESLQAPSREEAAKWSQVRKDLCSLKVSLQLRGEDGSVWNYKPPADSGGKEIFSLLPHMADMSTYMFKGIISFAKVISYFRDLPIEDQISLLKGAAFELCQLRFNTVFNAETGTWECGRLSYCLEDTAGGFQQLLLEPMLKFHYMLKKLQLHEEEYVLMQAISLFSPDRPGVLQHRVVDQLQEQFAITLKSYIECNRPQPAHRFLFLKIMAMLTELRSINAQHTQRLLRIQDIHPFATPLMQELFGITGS
Cytochrome P450 2C9 (Homo sapiens), sequence (P11712 whole entry, looked up): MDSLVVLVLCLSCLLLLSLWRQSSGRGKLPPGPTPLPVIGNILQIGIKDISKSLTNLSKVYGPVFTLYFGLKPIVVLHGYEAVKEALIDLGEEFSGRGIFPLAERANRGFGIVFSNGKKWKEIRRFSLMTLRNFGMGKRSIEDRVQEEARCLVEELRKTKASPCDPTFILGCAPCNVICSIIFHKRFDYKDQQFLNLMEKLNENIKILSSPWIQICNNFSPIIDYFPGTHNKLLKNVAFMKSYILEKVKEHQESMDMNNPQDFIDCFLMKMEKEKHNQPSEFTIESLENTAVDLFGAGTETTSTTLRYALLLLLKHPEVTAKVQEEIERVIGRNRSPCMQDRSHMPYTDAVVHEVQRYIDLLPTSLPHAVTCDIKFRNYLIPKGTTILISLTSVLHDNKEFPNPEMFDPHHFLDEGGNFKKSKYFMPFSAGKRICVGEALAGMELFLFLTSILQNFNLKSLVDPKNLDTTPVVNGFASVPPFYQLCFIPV
Cytochrome P450 2C19 (Homo sapiens), sequence (P33261 whole entry, looked up): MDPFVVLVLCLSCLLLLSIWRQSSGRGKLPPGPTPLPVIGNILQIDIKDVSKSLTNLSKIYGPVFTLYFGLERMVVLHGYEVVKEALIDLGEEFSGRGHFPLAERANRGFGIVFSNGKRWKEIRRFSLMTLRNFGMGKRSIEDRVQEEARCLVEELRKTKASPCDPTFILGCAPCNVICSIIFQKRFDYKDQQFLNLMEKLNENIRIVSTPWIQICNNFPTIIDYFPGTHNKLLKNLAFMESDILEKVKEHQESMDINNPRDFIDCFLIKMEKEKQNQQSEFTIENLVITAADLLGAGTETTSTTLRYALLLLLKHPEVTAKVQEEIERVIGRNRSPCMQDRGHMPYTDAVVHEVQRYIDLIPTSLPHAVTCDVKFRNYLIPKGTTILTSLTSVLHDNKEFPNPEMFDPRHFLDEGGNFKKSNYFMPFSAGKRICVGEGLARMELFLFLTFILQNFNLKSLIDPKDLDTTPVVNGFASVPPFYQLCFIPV
Nuclear receptor subfamily 1 group I member 2 (Rattus norvegicus), sequence (Q9R1A7 whole entry, looked up): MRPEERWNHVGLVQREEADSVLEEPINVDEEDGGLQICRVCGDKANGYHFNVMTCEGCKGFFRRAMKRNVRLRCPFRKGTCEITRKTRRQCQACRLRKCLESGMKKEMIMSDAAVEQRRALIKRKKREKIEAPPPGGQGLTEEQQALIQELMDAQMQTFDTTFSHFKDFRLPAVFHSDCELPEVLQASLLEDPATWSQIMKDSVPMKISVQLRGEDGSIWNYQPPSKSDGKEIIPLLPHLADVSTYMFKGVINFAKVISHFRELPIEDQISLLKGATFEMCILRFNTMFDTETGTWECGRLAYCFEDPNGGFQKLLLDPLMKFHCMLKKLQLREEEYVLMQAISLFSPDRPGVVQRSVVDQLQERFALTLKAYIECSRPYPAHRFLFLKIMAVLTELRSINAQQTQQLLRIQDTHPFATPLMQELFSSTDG

As to `C[C@@H]1CN(c2c(F)c(F)c3c(=O)c(C(=O)O)cn(C4CC4)c3c2F)C[C@H](C)N1`, the caspase activation in [1] is -1.23% [at 19 µM]. Further, the activity change, negative = cytotoxicity in assay [2] is 0.544% [at 19 µM]; in assay [3], 0.129% [at 19 µM]. Further, the activation in assay [4] is -4.26% [at 19 µM]. In addition, the Potency result in assay [5], in assay [6], in assay [8] and in [9] was “inactive” in each case. Further, the activity change, negative = inhibition is 5.04% [at 23.6 µM] in assay [7], 7.01% [at 15.8 µM] in assay [10] and 9.32% [at 23.6 µM] in assay [11].

Take `O=c1[nH]c(=O)n([C@H]2C[C@H](O)[C@@H](CO)O2)cc1C(F)(F)F`: the Potency result in [1], in assay [2], in [3], in assay [4], in [6] and in assay [13] was “inactive” in each case. Moreover, the Potency entry in assay [7], in [8], in assay [9], in assay [10] and in assay [11] was “inactive” throughout. The max activation in assay [12] is 3.55%.

In the case of `CN(C)CC[C@@H](c1ccc(Cl)cc1)c1ccccn1`, the Potency entry in [1], in assay [2] and in assay [3] was “inactive” throughout.

As to `CN(C)CCOc1ccccc1Cc1ccccc1`, the Potency result in assay [1], in [2], in assay [3], in assay [4], in assay [13] and in [8] was “inactive” in each case. Moreover, in assay [11], the Potency result was “inactive”. In addition, the Potency in assay [10] was 7.56 µM (active).

`CCN(CC)C(=O)N(CC)CC`: the Potency entry in assay [1], in assay [2], in assay [3], in assay [4], in [8] and in assay [10] was “inactive” in each case. Also, in assay [11], the Potency result was “inactive”.

Regarding `O=CCCc1ccccc1`, the Potency entry in assay [1], in assay [2], in [3] and in assay [10] was “inactive” throughout. For the same molecule, the Potency in assay [7] is 25.2 µM (active); in assay [8], 35.6 µM (active).

Take `CCCCCCCCCCCCCCCCOP(=O)([O-])OCC[N+](C)(C)C`: the Potency entry in [1], in assay [2], in assay [3], in [4], in assay [5] and in assay [6] was “inactive” in each case. Moreover, the Potency result in assay [7], in assay [8], in assay [10] and in assay [11] was “inactive” each time.

For `C1CSCCS1`, the Potency entry in [1], in assay [2], in assay [7], in [8], in assay [9] and in [10] was “inactive” in each case. The Potency entry in assay [11] was “inactive”. For the same molecule, in assay [4], the Potency was 27.1 µM (active).

With `C/C(=N\O)[C@@H](C)NCC(C)(C)CN[C@H](C)/C(C)=N/O`, the Potency result in [1], in assay [2], in assay [7], in assay [8], in [9] and in assay [10] was “inactive” in each case. Further, the call in [14] was inactive.

As for `C[C@@H]1CN(c2c(F)c(N)c3c(=O)c(C(=O)O)cn(C4CC4)c3c2F)C[C@H](C)N1`, the caspase activation in assay [1] is 0.598% [at 19 µM]. Moreover, the activity change, negative = cytotoxicity was 5.21% [at 19 µM] in [2] and -0.6% [at 19 µM] in [3]. In addition, the activation in assay [4] was -7.57% [at 19 µM]. The max activation in assay [12] is -3.87%. For the same molecule, the Potency result in [5], in [6], in assay [8] and in assay [9] was “inactive” throughout. Also, the activity change, negative = inhibition in [13] is -4.41% [at 23.6 µM]; in assay [7] it was 45.2% [at 23.6 µM]; in assay [10], -2.21% [at 15.8 µM]; in assay [11], -3.59% [at 23.6 µM].

As for `CCCCC(=O)O[C@]1(C(=O)CO)[C@H](C)C[C@H]2[C@@H]3CCC4=CC(=O)C=C[C@]4(C)[C@@]3(F)[C@@H](O)C[C@@]21C`, the Potency result in [1], in assay [2], in assay [3], in assay [4], in assay [5] and in assay [9] was “inactive” throughout. Moreover, the Potency entry in assay [10] was “inactive”. Also, in [8], the Potency was 17.4 µM (active).
